From PubChem BioAssay (NCATS)
Results filed as inconclusive are left out. Unmarked numbers belong to inactive results. The call rests on the fitted dose curve; in most records, active means well fitted curve in the direction sought with a large enough effect in the signal ratio, with a control signal flat (not every such curve was filed as active); inconclusive means small, poorly fitted or top-dose-only effect, or a change in a side signal; inactive means no such curve, though single readings can be large or run the other way; the % refers to the signal ratio.

Assay: qHTS Assay for Identification of Small Molecule Inducers of Hypoxia Response (AID 2120); further: 0% is about no effect
Details: hypoxia response reporter cells, beta-lactamase ratio readout; series mostly up to 104 µM; activation: at the top concentration
How it was run: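 HRE-bla ME-180 cells in Opti-MEM with 0.5% dialyzed FBS, pre-plated 4-5 h, then compound titration for 17 h at 37 degrees Celsius. CCF4 loaded 2.5 h at room temperature; 460/530 nm ratio gave %Activity and AC50 for induction.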

| Structure (SMILES) | activation [%] |
| --- | --- |
| CCOc1ccc(NC(C)=O)cc1 | -0.524 |
| NCCNc1cccc2ccccc12 | 2.67 |
| O=C(O)c1ccc(S(=O)(=O)N(Cl)Cl)cc1 | 0.725 |
| C/C=C/c1ccc(O)c(OC)c1 | -0.0139 |
| CCOc1ccccc1C(N)=O | 0.604 |
| NC(=O)c1ccccc1O | 0.826 |
| COc1ccc(C(Cl)=C(c2ccc(OC)cc2)c2ccc(OC)cc2)cc1 | 2.97 |
| OC[C@H]1O[C@@H]2O[C@H]3[C@H](O)[C@@H](O)[C@@H](O[C@H]4[C@H](O)[C@@H](O)[C@@H](O[C@H]5[C@H](O)[C@@H](O)[C@@H](O[C@H]6[C@H](O)[C@@H](O)[C@@H](O[C@H]7[C@H](O)[C@@H](O)[C@@H](O[C@H]8[C@H](O)[C@@H](O)[C@@H](O[C@H]1[C@H](O)[C@H]2O)O[C@@H]8CO)O[C@@H]7CO)O[C@@H]6CO)O[C@@H]5CO)O[C@@H]4CO)O[C@@H]3CO | -0.282 |
| COc1ccc(C(=O)c2ccccc2)c(O)c1 | 1.33 |
| COc1cc([C@H]2Oc3cc([C@H]4Oc5cc(O)cc(O)c5C(=O)[C@@H]4O)ccc3O[C@@H]2CO)ccc1O | 0.383 |
| CCCCC(CC)COC(=O)c1ccc(N(C)C)cc1 (stereo unspecified) | 0.59 |
